HepG2 tox: qHTS for Inhibitors of TGF-b: Cytotox Counterscreen; 0.76% of 410,000 active; Potency, µM (titrated, usually from 46.1 µM), for the others: at the top dose activity change, negative = cytotoxicity, usual class: cytotoxic; HepG2 CAGA-GFP viability, ATP luminescence, 18 h
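CellTiter-Glo luminescence gave cytotoxicity after 18 hours at 37 degrees C. The cells were HepG2 CAGA-GFP in 1% FBS DMEM, stimulated with 500 pg/mL TGF-beta after compound addition. %Activity was normalised to no-cell wells (complete cell-killing) and DMSO (no toxicity), and curves were fitted and classified.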
TGFb inhibitor: qHTS for Inhibitors of TGF-b | Potency, µM (highest dose often 46.1 µM), inactives show top-dose activity, negative = inhibition, most hits filed as inhibitors | 1.2% of 410,000 active | HepG2 CAGA-GFP TGF-b/SMAD3 reporter, GFP fluorescence, 18 h; TGF-beta stimulated, 500 pg/mL final | AID 588855, 2011; also: % is scaled to controls: 0 for no effect and ±100 for the full control effect; nearly all actives have a fitted effect of over 65% in size
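HEPG2 CAGA-GFP cells (1000/well, DMEM with 1% FBS) were pre-incubated 2 h at 37 degrees C, given compound by pin tool, then stimulated with TGF-beta at 500 pg/mL final for 18 h before per-cell GFP fluorescence imaging.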
HT1080 IDH1KD tx: qHTS for induction of synthetic lethality in tumor cells producing 2HG: qHTS for the HT-1080-IDH1KD cell line. 2% of 360,000 active. HT-1080 IDH1 knockdown viability, ATP luminescence, 48 h. Potency, µM (titrated, usually from 46.1 µM), for inactives: at the top dose activity, negative = toxicity, most hits filed as cytotoxic;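 also: 0% = DMSO wells and -100% = cell-free medium wells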
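IDH1KD HT-1080 cells, 750/well, RPMI + 5% FBS; compound pinned after 2 h settling; 48 h, 37 °C; CellTiter-Glo luminescence; % activity normalised to DMSO and no-cell wells; curves fitted, classed by r2 and efficacy.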
HT1080-NT tox: qHTS for induction of synthetic lethality in tumor cells producing 2HG: qHTS for the HT-1080-NT fibrosarcoma cell line. HT-1080-NT fibrosarcoma viability, CellTiter-Glo ATP luminescence, 48 h. Potency, µM (titrated, usually from 46.1 µM), for the others: top-dose activity, negative = less viability, most hits filed as cytotoxic. 1.6% of 360,000 active. AID 686970, 2013;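 also: NT is the 2HG producing partner of a matched IDH1 knockdown line; 0% = DMSO-treated cells and -100% = media-only wells without cells; nearly all actives have a fitted effect of over 55% in size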
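Luminescent CellTiter-Glo readout after 48 hours of compound exposure at 37 degrees C defined viability of HT-1080-NT cells. Activity was normalized to DMSO wells and cell-free media wells; concentration-response curves were fitted and assigned curve classes.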
KB-3-1 tox: qHTS assay for MDR1-selective chemotherapeutics: Primary screen using the parental adenocarcinoma cell KB-3-1 | KB-3-1 viability, CellTiter-Glo ATP luminescence, 72 h | 1.4% of 400,000 active | Potency, µM (doses to about 46.1 µM), most hits filed as cytotoxic; also: % is scaled to controls: 0 for no effect and ±100 for the full control effect; nearly all actives have a fitted effect of over 60% in size
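Cytotoxicity in the drug-sensitive parental line KB-3-1 was scored as loss of CellTiter-Glo luminescence following 72 h incubation with compound. Values come from curve fitting of normalized concentration-response data.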
KB-V1 MDR tox: qHTS assay for MDR1-selective chemotherapeutics: Primary screen using the drug-selected MDR subline cells KB-V1. Potency, µM (doses to about 46.1 µM), actives largely listed as cytotoxic. 3.4% of 400,000 active. KB-V1 MDR cells viability, CellTiter-Glo, 72 h; also: % is scaled to controls: 0 for no effect and ±100 for the full control effect; nearly all actives have a fitted effect of over 60% in size
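KB-V1 cells (P-gp-expressing MDR subline of KB-3-1) in phenol-red-free DMEM with 10% FBS were exposed to library compounds over a concentration series for 72 h at 37 degrees C. Viability read by CellTiter-Glo luminescence; concentration-effect curves fitted after normalization.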
* = called active by the depositor; i = inactive; ? = inconclusive; · = not tested or not shown; ! = a repeat was not active; [ ] = dose if it differs, or a comment. Rows were chosen to be rich in hits. Some 6.6% of all compounds tested hit in one or more screens of this group. Calls follow the shape of the dose curve; as a rule, active = well fitted curve in the direction sought with a large enough effect; inconclusive = small, poorly fitted or top-dose-only effect, or another doubt; inactive = no such curve, though single readings can be large; an effect the other way counts as inactive or inconclusive. Potency is read from the fitted curve at half-maximal effect.

SMILES	HepG2 tox	TGFb inhibitor	HT1080 IDH1KD tx	HT1080-NT tox	KB-3-1 tox	KB-V1 MDR tox
N#C/C(=C/c1ccc(-c2cc([N+](=O)[O-])ccc2Cl)o1)C(N)=O	2%	7%	18%	?	i	12µM*
Cn1c(=O)c2nc(NCc3ccccc3)cnc2n(C)c1=O	6%	3%	13%	-2%	i	18µM*
CCC(C)(C)n1nnnc1C(c1cc2cc(OC)ccc2[nH]c1=O)N1CCc2ccccc21 (centres undefined)	3%	-18%	-14%	1%	?	18µM*
Cn1cc(/C=N/n2cnc3scc(-c4ccccc4)c3c2=O)c2ccccc21	-19%	?	?	?	5.2µM*	2.1µM*
COc1ccc2cc3[n+](cc2c1OC)CCc1cc2c(cc1-3)OCO2	-21%	-6%	?	?	7.3µM*!	i
N#CCc1c(C#N)c(N)nc(N2CCN(S(=O)(=O)c3ccccc3F)CC2)c1C#N	-27%	2%	-16%	-28%	i	i
Cc1ccc([C@H]2N[C@]3(CCCN(Cc4ccc(F)cc4)C3=O)[C@H]3C(=O)N(C)C(=O)[C@@H]23)cc1	-51%	?	-6%	-5%	i	?
COc1ccccc1NC(c1ccc(Cl)cc1)c1nnc(-c2cccc(F)c2)o1 (centres undefined)	-28%	-23%	·	·	?	i
COc1cccc(CN(C)C(=O)CN2C(=O)NC3(CCCc4ccccc43)C2=O)c1 (centres undefined)	-8%	?	-7%	1%	i	21µM*
COc1ccc(CCNc2oc(COc3ccc(F)cc3)nc2C#N)cc1	-43%	16µM*	-24%	-29%	i	i
Cc1ccccc1Nc1c(-c2c[nH]c3ccccc23)nc2cccc(C)n12	-15%	-18%	·	·	i	?
CCOc1ccc(NC(=O)COc2ccc(S(=O)(=O)NC3CCCCC3)cc2)cc1	-6%	-25%	·	·	i	?
Cc1c(C(=O)Nc2ccc(F)c(C(F)(F)F)c2)sc2nc(-c3ccccc3)cn12	-1%	5%	·	·	·	·
CCc1cc(C(=O)NC2CCCc3c2cnn3-c2ccc(F)cc2F)no1 (centres undefined)	-75%	1%	-10%	0%	15µM*	?
CC1(C)OC(=O)C2(Cc3ccc(Br)cc3N3CCCCC32)C(=O)O1 (centres undefined)	-5%	-7%	·	·	i	i
COc1cccc(CN2C(=O)c3ccccc3Sc3ccc(C(=O)OCc4ccco4)cc32)c1	0%	0%	·	·	i	?
Cc1c(C(=O)NCc2ccc(C(C)C)cc2)sc(=O)n1Cc1cccc(F)c1	-64%	?	?	-18%	i	i
Cc1cc(C)cc(NC(=O)N2CCC3(CC2)Oc2ccccc2C(=O)N3Cc2ccccc2F)c1	0%	·	·	·	·	·
CC(=O)N1CCc2c(sc3nc(SCC(C)C)n(-c4ccc(F)c(Cl)c4)c(=O)c23)C1	-3%	?	·	·	?	i
Cc1ccc(C(=O)N2CCN(c3ncccn3)CC2)cc1S(=O)(=O)N1CCCCC1	1%	-3%	5%	-2%	i	23µM*
CC1CCC(C(=O)NC(C(=O)N2CCc3ccccc3C2)C(C)C)CC1 (centres undefined)	-20%	-3%	-10%	-9%	i	i
COc1cccc(/C=N/NC(=O)C(=O)NCc2ccco2)c1O	-30%	2%	7.1µM*	8.9µM*	i	?
Nc1c(C(=O)NCC2CCCO2)sc2nc3c(c(-c4ccco4)c12)CC/C3=C\c1ccco1 (centres undefined)	6%	18µM*	0%	-2%	i	i
CCCC(NCC(O)COc1ccc(-c2ccccc2)cc1)c1ccccc1 (centres undefined)	-110%	?	13µM*	-27%	?	?

Screening data (PubChem)
